For some assays here: Measured potencies and affinities stand elsewhere. Active and inactive are the calls of the source.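 Rule for the calls, unless noted: active = compound raising the membrane signal above positive-control mean plus 3 SD in both repeats, and a primary screen hit; inactive = the rest.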
What was measured:
[1] = test system: TRPC4 beta (transient receptor potential cation channel C4), mouse; test: TRPC4 cation channel opening, retest – cell-based, Fluo4 calcium, HEK293 TRPC4beta/mu-opioid, duplicates, 10 µM, confirmation (AID 2426;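 active = fluorescence ratio normalized to control raised more than 50% in primary screen plus both repeat runs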;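 for activation: percent rise of integrated ratio over buffer wells lacking compound which define 0%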); conditions: Fluo4 calcium fluorescence, at 10 µM; hits give high values
[2] = test system: transient receptor potential cation channel C4 beta (TRPC4), mouse; test: TRPC4 cation channel opening, second retest – cell-based, second round, Fluo4, HEK293 TRPC4beta/mu-opioid, 1 µM, confirmation (AID 2461;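 active = primary screen active and over 50% activation in each of two duplicate runs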;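 for activation: 0% = wells without test compound as baseline of integrated fluorescence ratio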); conditions: Fluo4 calcium fluorescence, at 1 µM; hits give high values
[3] = test system: TRPC4 (transient receptor potential cation channel C4 beta), mouse; test: potentiation of DAMGO EC20 TRPC4 response – cell-based, second round, Fluo-4, HEK293 TRPC4beta/mu-opioid, 1 µM, confirmation (AID 2554;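 active = primary screen hit whose fluorescence ratio, in both repeats, exceeds the weak agonist control mean by 3 SD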); conditions: DAMGO EC20, Fluo-4 calcium flux, at 1 µM; hits give high values
[4] = test system: TRPC4 beta (transient receptor potential cation channel C4), mouse; test: potentiation of DAMGO EC20 TRPC4 response – cell-based, Fluo-4, HEK293 TRPC4beta/mu-opioid, confirmation (AID 2555;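 active = primary screen hit whose calcium fluorescence ratio, in both repeats, exceeds the weak agonist control mean by 3 SD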); conditions: DAMGO EC20, Fluo-4 calcium flux, at 10 µM; hits give high values
[5] = target: Short transient receptor potential channel 4 (Mus musculus) (UniProt Q9QUQ5); test: blockers of DAMGO-evoked TRPC4 calcium flux – cell-based, Fluo4, HEK293 TRPC4beta/mu-opioid, confirmation (AID 2636;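 active = calcium signal cut by more than 3 SD below the full-agonist control yet still positive, in both repeats and the earlier primary screen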); conditions: at 10 µM; hits give high values
Short transient receptor potential channel 4 (Mus musculus), sequence (Q9QUQ5 whole entry, looked up): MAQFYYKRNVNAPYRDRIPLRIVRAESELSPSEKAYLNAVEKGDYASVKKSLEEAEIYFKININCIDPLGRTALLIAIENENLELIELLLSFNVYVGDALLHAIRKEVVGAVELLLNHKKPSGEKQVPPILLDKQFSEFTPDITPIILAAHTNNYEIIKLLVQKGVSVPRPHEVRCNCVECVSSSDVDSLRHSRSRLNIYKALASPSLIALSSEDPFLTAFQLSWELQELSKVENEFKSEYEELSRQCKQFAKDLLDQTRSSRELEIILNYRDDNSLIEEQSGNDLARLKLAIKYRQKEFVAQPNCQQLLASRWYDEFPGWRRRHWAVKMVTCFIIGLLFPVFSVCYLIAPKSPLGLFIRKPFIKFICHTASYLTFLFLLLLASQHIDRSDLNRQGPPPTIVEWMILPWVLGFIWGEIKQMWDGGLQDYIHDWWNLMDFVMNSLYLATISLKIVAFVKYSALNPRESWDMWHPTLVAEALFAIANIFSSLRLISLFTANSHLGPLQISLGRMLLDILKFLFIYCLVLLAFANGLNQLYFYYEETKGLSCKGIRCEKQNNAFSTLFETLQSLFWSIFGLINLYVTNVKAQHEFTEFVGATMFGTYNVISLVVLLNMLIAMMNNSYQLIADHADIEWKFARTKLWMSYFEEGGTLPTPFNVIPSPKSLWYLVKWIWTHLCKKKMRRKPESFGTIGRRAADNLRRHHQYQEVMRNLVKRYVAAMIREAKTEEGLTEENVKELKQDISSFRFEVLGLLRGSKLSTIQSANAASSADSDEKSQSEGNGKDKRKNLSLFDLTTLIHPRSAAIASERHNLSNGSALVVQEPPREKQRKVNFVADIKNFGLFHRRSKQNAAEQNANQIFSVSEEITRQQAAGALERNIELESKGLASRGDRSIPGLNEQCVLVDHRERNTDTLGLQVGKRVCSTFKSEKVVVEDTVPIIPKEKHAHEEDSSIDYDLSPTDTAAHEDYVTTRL

[6] = target: Short transient receptor potential channel 4 (Mus musculus) (UniProt Q9QUQ5); test: blockers of DAMGO-evoked TRPC4 calcium flux – cell-based, second round, Fluo4, HEK293 TRPC4beta/mu-opioid, 1 µM, confirmation (AID 2637;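 active = calcium signal ratio cut to more than 3 SD under the fully stimulated control mean yet still positive, in both repeats and the primary screen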); conditions: at 1 µM; hits give high values
[7] = target: Short transient receptor potential channel 4 (Mus musculus) (UniProt Q9QUQ5); test: potentiation of DAMGO-evoked TRPC4 calcium signal – cell-based, HEK293 TRPC4/mu-opioid, Fluo-4 calcium, EC20 DAMGO, dose response (AID 434941;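 active = earlier screen potentiator hit that boosts the TRPC4 ion channel at some dose, with a dose response; inactive = no potentiation, no dose response, or not a prior hit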;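 note: calcium entry triggered by an EC20 dose of DAMGO at the co-expressed mu-opioid receptor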)
[8] = target: Short transient receptor potential channel 4 (Mus musculus) (UniProt Q9QUQ5); test: block of DAMGO-driven TRPC4 calcium entry – cell-based, HEK293 TRPC4/mu-opioid, Fluo-4 calcium, dose response (AID 434942;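 active = primary screen inhibitor hit that blocks the TRPC4 channel at some tested dose, yielding a dose curve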)
[9] = target: Short transient receptor potential channel 6 (Mus musculus) (UniProt Q61143); test: TRPC6 blockade by TRPC4 inhibitor hits – cell-based, HEK293, membrane potential dye, duplicate, selectivity assay for TRPC4 inhibitor project, confirmation (AID 434948;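 active = active in primary screen and both duplicates, each dropping signal beyond three positive-control SD with fluorescence still positive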); conditions: HEK293 TRPC6, membrane potential dye fluorescence, at 10 µM, stimulated with maximal-effect acetylcholine; hits give high values
Short transient receptor potential channel 6 (Mus musculus), sequence (Q61143 whole entry, looked up): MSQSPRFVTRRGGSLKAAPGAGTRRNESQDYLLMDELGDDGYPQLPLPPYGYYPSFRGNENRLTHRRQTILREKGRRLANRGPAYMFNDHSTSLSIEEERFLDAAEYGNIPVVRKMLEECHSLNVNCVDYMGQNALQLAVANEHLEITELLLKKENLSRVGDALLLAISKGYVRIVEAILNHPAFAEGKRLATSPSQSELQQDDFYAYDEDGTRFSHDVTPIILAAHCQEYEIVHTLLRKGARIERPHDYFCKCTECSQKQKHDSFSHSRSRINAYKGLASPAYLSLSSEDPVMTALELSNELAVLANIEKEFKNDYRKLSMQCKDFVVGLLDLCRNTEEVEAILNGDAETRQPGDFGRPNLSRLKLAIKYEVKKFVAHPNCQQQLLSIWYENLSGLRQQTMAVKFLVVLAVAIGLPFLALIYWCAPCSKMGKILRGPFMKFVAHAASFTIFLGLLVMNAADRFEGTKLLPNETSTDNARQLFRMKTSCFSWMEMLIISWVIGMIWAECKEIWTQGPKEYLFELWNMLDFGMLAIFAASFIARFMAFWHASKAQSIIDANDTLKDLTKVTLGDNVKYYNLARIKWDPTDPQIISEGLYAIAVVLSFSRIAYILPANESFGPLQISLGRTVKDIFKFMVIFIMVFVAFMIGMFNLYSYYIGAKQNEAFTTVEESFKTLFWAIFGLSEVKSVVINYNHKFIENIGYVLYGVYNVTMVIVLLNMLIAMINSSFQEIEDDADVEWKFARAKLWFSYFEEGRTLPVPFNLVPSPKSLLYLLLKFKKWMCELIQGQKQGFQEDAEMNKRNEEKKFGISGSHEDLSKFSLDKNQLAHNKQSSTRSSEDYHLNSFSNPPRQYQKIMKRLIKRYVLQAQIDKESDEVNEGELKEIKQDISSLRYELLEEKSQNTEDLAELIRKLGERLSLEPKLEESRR

[10] = target: Short transient receptor potential channel 6 (Mus musculus) (UniProt Q61143); test: TRPC6 opening by TRPC4 activator hits – cell-based, HEK293, membrane potential dye, duplicate, selectivity assay for TRPC4 activator project, confirmation (AID 434950;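 active = membrane potential signal rise above negative control mean plus 3 SD in both duplicates, also active in the earlier TRPC4 screen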;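 for activation: 0% = buffer only wells and 100% = acetylcholine maximal-effect wells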); conditions: HEK293 TRPC6, membrane potential fluorescence, at 10 µM; activation: hits give high values; outcome: activation
[11] = target: Short transient receptor potential channel 6 (Mus musculus) (UniProt Q61143); test: positive modulators of mouse TRPC6 channel – HEK293 cells, membrane potential dye, duplicate, selectivity assay for TRPC4 potentiator project, confirmation (AID 434952); conditions: HEK293 TRPC6, membrane potential dye fluorescence, at 10 µM, maximal acetylcholine added after compound; hits give high values
[12] = target: Short transient receptor potential channel 4 (Mus musculus) (UniProt Q9QUQ5); test: calcium flux activators in TRPC4/5HT1a cells, counter-screen for TRPC4 activator project, cell-based, second counter screen, HEK293 TRPC4/5HT1a, Fluo-4 (AID 434977;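 active = calcium signal rise above buffer-control mean plus 5 SD in both duplicates, and also a hit in the primary screen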;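 for activation: plate controls were assay buffer for no effect and maximal serotonin response for full effect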); conditions: Fluo-4 calcium flux, at 10 µM; hits give high values
[13] = serotonin-gated TRPC4 signal block – cell-based, second counter screen, HEK293 TRPC4/5HT1a, Fluo-4, counter-screen for TRPC4 inhibitor project, confirmation (AID 434978;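 active = primary screen active whose calcium signal fell more than 3 SD beyond the full-serotonin control mean in both duplicate plates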;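 note: serotonin given first at submaximal then at maximal dose after compound preincubation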); conditions: Fluo-4 calcium flux, at 10 µM, serotonin added to trigger calcium flux; hits give high values
[14] = test system: TRPC4 (mouse), co-expressed with 5HT1a in HEK293; test: enhancement of serotonin-evoked TRPC4 response – cell-based, second counter screen, HEK293 TRPC4/5HT1a, Fluo-4, counter-screen for TRPC4 potentiator project, confirmation (AID 434979;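 active = signal rise over 3 SD above mean of control wells given weak agonist, in both repeats and first screen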); conditions: Fluo-4 calcium flux, at 10 µM, serotonin added at its EC20 dose; hits give high values
[15] = nonspecific calcium rise without TRPC4 – cell-based, HEK293 mu-opioid receptor line, counter-screen for TRPC4 activator project, confirmation (AID 449723;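 active = hit in primary screen, with calcium signal over 5 SD above buffer well mean in both duplicates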;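 note: counter screen cells carry the mu-opioid receptor alone and lack TRPC4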); conditions: HEK293 mu-opioid cells, Fluo-4 calcium fluorescence, at 10 µM; hits give high values
[16] = nonspecific potentiation of DAMGO calcium response – cell-based, HEK293 mu-opioid receptor line, counter-screen for TRPC4 allosteric potentiator project, confirmation (AID 449724;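 active = calcium signal rise more than 3 SD above the low-dose agonist control mean, in both duplicate plates and the primary screen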); conditions: HEK293 mu-opioid receptor cells, Fluo-4 calcium flux, at 10 µM, compound added before EC20 DAMGO stimulus; hits give high values

Cc1csc2c(N3CCN(C(=O)NC(C)(C)C)CC3)ncnc12
active: activation [1] 92% | activation [12] 36.7%
inactive: outcome [2] | outcome [3] | outcome [4] | outcome [5] | outcome [6] | outcome [7] | outcome [8] | outcome [9] | outcome [10] | outcome [11] | outcome [13] | outcome [14] | outcome [15] | outcome [16]

CCCN(CCC)CCCNC(=O)C1CCN(S(=O)(=O)c2cccc3nsnc23)CC1
active: activation [1] 145% | activation [2] 95% | activation [12] 54.7%
inactive: outcome [3] | outcome [4] | outcome [5] | outcome [6] | outcome [7] | outcome [8] | outcome [9] | outcome [10] | outcome [11] | outcome [13] | outcome [14] | outcome [15] | outcome [16]

CCCN(CCC)CCNC(=S)Nc1ccc2nc3n(c(=O)c2c1)CCCCC3
active: activation [10] 47% | activation [12] 7.78%
inactive: outcome [1] | outcome [2] | outcome [3] | outcome [4] | outcome [5] | outcome [6] | outcome [7] | outcome [8] | outcome [9] | outcome [11] | outcome [13] | outcome [14] | outcome [15] | outcome [16]

COc1ccc(-c2cc(C#N)nc(N3CCNCC3)n2)cc1
inactive: outcome [2] | outcome [3] | outcome [4] | outcome [5] | outcome [6] | outcome [7] | outcome [8] | outcome [9] | outcome [10] | outcome [11] | outcome [12] | outcome [13] | outcome [14] | outcome [15] | outcome [16]
active: activation [1] 176%

CN(C)CCCN(C(=O)c1ccc(S(=O)(=O)N2CCCc3ccccc32)cc1)c1nc2ccc(F)cc2s1
inactive: outcome [2] | outcome [3] | outcome [4] | outcome [5] | outcome [6] | outcome [7] | outcome [8] | outcome [9] | outcome [10] | outcome [11] | outcome [12] | outcome [13] | outcome [14] | outcome [16]
active: activation [1] 134% | activation [15] 14.7%

CCCCN(CC)CCNC(=O)c1cc2cc3ccc(Cl)cc3nc2o1
active: activation [1] 67% | potentiation [3] 20% | potentiation [4] 47% | activation [12] 18.8% | potentiation [14] 40.5%
inactive: outcome [2] | outcome [5] | outcome [6] | outcome [7] | outcome [8] | outcome [9] | outcome [10] | outcome [11] | outcome [13] | outcome [15] | outcome [16]

COc1ccc(C(CNC(=O)C(C)c2ccc3cc(OC)ccc3c2)N(C)C)cc1 (configuration not stated)
inactive: outcome [3] | outcome [4] | outcome [5] | outcome [6] | outcome [7] | outcome [8] | outcome [9] | outcome [11] | outcome [13] | outcome [14] | outcome [15] | outcome [16]
active: activation [1] 243% | activation [2] 98% | activation [10] 63% | activation [12] 8.72%

CN(C)C(CNC(=O)C1CC(=O)N(Cc2ccccc2)C1)c1ccccc1 (configuration not stated)
active: activation [1] 90%
inactive: outcome [2] | outcome [3] | outcome [4] | outcome [5] | outcome [6] | outcome [7] | outcome [8] | outcome [9] | outcome [10] | outcome [11] | outcome [12] | outcome [13] | outcome [14] | outcome [15] | outcome [16]

CC1CC(C)CN(CCCNC(=O)COc2cc(=O)n(C)c3ccccc23)C1 (configuration not stated)
inactive: outcome [3] | outcome [4] | outcome [5] | outcome [6] | outcome [7] | outcome [8] | outcome [9] | outcome [10] | outcome [11] | outcome [13] | outcome [15] | outcome [16]
active: activation [1] 88% | activation [2] 80% | activation [12] 23.2% | potentiation [14] 26.9%

OCCNCCSc1ccc(Cl)cc1
inactive: outcome [2] | outcome [3] | outcome [4] | outcome [5] | outcome [6] | outcome [7] | outcome [8] | outcome [9] | outcome [11] | outcome [13] | outcome [14] | outcome [15] | outcome [16]
active: activation [1] 82% | activation [10] 39.5% | activation [12] 22.3%

OC(CNC1CCCc2ccccc21)COc1ccc2ccccc2c1 (configuration not stated)
inactive: outcome [2] | outcome [3] | outcome [4] | outcome [5] | outcome [6] | outcome [7] | outcome [8] | outcome [9] | outcome [11] | outcome [13] | outcome [14] | outcome [15] | outcome [16]
active: activation [1] 158% | activation [10] 55% | activation [12] 30.1%

CC(=O)N1CCc2cc(Br)cc(S(=O)(=O)NCCCN(C)Cc3ccccc3)c21
inactive: outcome [3] | outcome [4] | outcome [5] | outcome [6] | outcome [7] | outcome [8] | outcome [9] | outcome [10] | outcome [11] | outcome [13] | outcome [14] | outcome [15] | outcome [16]
active: activation [1] 87% | activation [2] 72% | activation [12] 27.8%

Cc1csc2c(N3CCN(C(=S)Nc4ccc(F)cc4F)CC3)ncnc12
inactive: outcome [2] | outcome [3] | outcome [4] | outcome [5] | outcome [6] | outcome [7] | outcome [8] | outcome [9] | outcome [10] | outcome [11] | outcome [13] | outcome [14] | outcome [15] | outcome [16]
active: activation [1] 126% | activation [12] 40.5%

COc1ccc(C(CNC(=O)c2cc(SC)ccc2Cl)N(C)C)cc1 (configuration not stated)
inactive: outcome [3] | outcome [4] | outcome [5] | outcome [6] | outcome [7] | outcome [8] | outcome [9] | outcome [11] | outcome [12] | outcome [13] | outcome [14] | outcome [15] | outcome [16]
active: activation [1] 103% | activation [2] 77% | activation [10] 65%

CCc1cccc(CC)c1NC(=S)NCC(c1cccnc1)N(C)C (configuration not stated)
inactive: outcome [3] | outcome [4] | outcome [5] | outcome [6] | outcome [7] | outcome [8] | outcome [9] | outcome [11] | outcome [12] | outcome [13] | outcome [14] | outcome [15] | outcome [16]
active: activation [1] 79% | activation [2] 67% | activation [10] 46%

CC1CCCN(CCCNC(=O)c2ccc3c(c2)N(Cc2ccccc2F)C(=O)c2ccccc2S3(=O)=O)C1 (configuration not stated)
active: activation [1] 125% | activation [2] 68% | activation [12] 24.4%
inactive: outcome [3] | outcome [4] | outcome [5] | outcome [6] | outcome [7] | outcome [8] | outcome [9] | outcome [10] | outcome [11] | outcome [13] | outcome [14] | outcome [15] | outcome [16]

O=C(NNC(=S)NC(=O)C12CC3CC(CC(C3)C1)C2)c1ccncc1
inactive: outcome [2] | outcome [3] | outcome [4] | outcome [5] | outcome [6] | outcome [7] | outcome [8] | outcome [9] | outcome [10] | outcome [11] | outcome [13] | outcome [14] | outcome [16]
active: activation [1] 192% | activation [12] 126% | activation [15] 44.2%

— PubChem BioAssay
